This note sets out measurements from ChEMBL document CHEMBL2218924, “A broad activity screen in support of a chemogenomic map for kinase signalling research and drug discovery” (Biochem J, 2013).

One assay concerns the target Protein kinase C alpha type (Homo sapiens) (UniProt P17252). The note with it: at 1 µM.
On to `NC(=O)Nc1sc(-c2ccc(F)cc2)cc1C(N)=O`, for which the residual activity (in general, the signal under treatment as a percentage of the control signal) stood at 91%.

As to `O=C1Cc2c([nH]c3ccc([N+](=O)[O-])cc23)-c2ccccc2N1`, the residual activity amounted to 100%.

`Cn1sc(=O)n(Cc2ccccc2)c1=O`: the residual activity came out at 85%.

Take `Nc1ncnc2[nH]nc(Nc3ccc(F)cc3)c12`: the residual activity amounted to 108%.

Turning to `Cn1c2ccccc2c2c3c(c4c5ccccc5n(CCC#N)c4c21)CNC3=O`, the residual activity stood at 1%.

Consider `COc1cc2c(cc1OC)-c1n[nH]c(Nc3cccc(F)c3)c1C2`, for which the residual activity was 104%.

In the case of `O=C(CCCc1ccc(-c2ccccc2F)cc1)Nc1ccc(O)cc1`, the residual activity was 106%.

With `O=C1NC(=O)c2c1c1c3ccccc3[nH]c1n1cncc21`, the residual activity was 97%.

With `CC(C)(C)n1nc(Cc2cccc3ccccc23)c2c(N)ncnc21`, the residual activity is 93%.

Regarding `CCCC(=O)Oc1ccc2[nH]c(C(=O)c3cc4ccccc4[nH]3)cc2c1`, the residual activity is 106%.

In the case of `Nc1ncnc2c1c(-c1ccc(Oc3ccccc3)cc1)cn2C1CCCC1`, the residual activity turned out to be 102%.

For `COc1cc2nccc(Oc3ccc(NC(=S)NC(=O)c4ccccc4C)cc3)c2cc1OC`, the residual activity amounted to 99%.

For `NCCNc1ncc(C(N)=O)c(Nc2cccc(C(F)(F)F)c2)n1`, the residual activity amounted to 45%.

Regarding `COc1cc2ncnc(Nc3cccc(Cl)c3)c2cc1OC`, the residual activity stood at 103%.

Regarding `c1ccc(-c2cnc(Nc3ccc(OCCN4CCCC4)cc3)s2)cc1`, the residual activity was 101%.

Take `COc1ccc2c(c1)c(C1=C(c3c[nH]c4ccccc34)C(=O)NC1=O)cn2CCCN(C)C`: the residual activity was -1%.

For the compound `CC(C)(C)c1nc2c3ccc(F)cc3c3c(=O)[nH]ccc3c2[nH]1`, the residual activity came to 65%.

Regarding `O=C1NC(=O)C(c2c[nH]c3ccccc23)=C1c1c[nH]c2ccccc12`, the residual activity came to 26%.

Take `O=C(O)/C=C/c1cc(Br)c(Br)c(Br)c1Br`: the residual activity came out at 105%.

On to `Nc1ncnc2c1cnn2-c1ccccc1`, for which the residual activity is 97%.

For a further assay the target is unchanged. The note with it: at 10 µM.
Regarding `NC(=O)Nc1sc(-c2ccc(F)cc2)cc1C(N)=O`, the residual activity was determined as 54%.

As to `O=C1Cc2c([nH]c3ccc([N+](=O)[O-])cc23)-c2ccccc2N1`, the residual activity stood at 105%.

`Cn1sc(=O)n(Cc2ccccc2)c1=O`: the residual activity worked out at 3%.

`Cn1c2ccccc2c2c3c(c4c5ccccc5n(CCC#N)c4c21)CNC3=O`: the residual activity is 3%.

Consider `COc1cc2c(cc1OC)-c1n[nH]c(Nc3cccc(F)c3)c1C2`, for which the residual activity is 99%.

As to `O=C(CCCc1ccc(-c2ccccc2F)cc1)Nc1ccc(O)cc1`, the residual activity worked out at 108%.

Regarding `O=C1NC(=O)c2c1c1c3ccccc3[nH]c1n1cncc21`, the residual activity was determined as 84%.

In the case of `CC(C)(C)n1nc(Cc2cccc3ccccc23)c2c(N)ncnc21`, the residual activity is 93%.

As to `CCCC(=O)Oc1ccc2[nH]c(C(=O)c3cc4ccccc4[nH]3)cc2c1`, the residual activity is 108%.

Consider `Nc1ncnc2c1c(-c1ccc(Oc3ccccc3)cc1)cn2C1CCCC1`, for which the residual activity was found to be 98%.

With `COc1cc2nccc(Oc3ccc(NC(=S)NC(=O)c4ccccc4C)cc3)c2cc1OC`, the residual activity was 99%.

In the case of `NCCNc1ncc(C(N)=O)c(Nc2cccc(C(F)(F)F)c2)n1`, the residual activity is 8%.

`COc1cc2ncnc(Nc3cccc(Cl)c3)c2cc1OC`: the residual activity was 108%.

As for `c1ccc(-c2cnc(Nc3ccc(OCCN4CCCC4)cc3)s2)cc1`, the residual activity turned out to be 110%.

Take `COc1ccc2c(c1)c(C1=C(c3c[nH]c4ccccc34)C(=O)NC1=O)cn2CCCN(C)C`: the residual activity is 0%.

For the compound `CC(C)(C)c1nc2c3ccc(F)cc3c3c(=O)[nH]ccc3c2[nH]1`, the residual activity is 62%.

On to `O=C1NC(=O)C(c2c[nH]c3ccccc23)=C1c1c[nH]c2ccccc12`, for which the residual activity was determined as 4%.

Consider `O=C(O)/C=C/c1cc(Br)c(Br)c(Br)c1Br`, for which the residual activity worked out at 102%.

For `Nc1ncnc2c1cnn2-c1ccccc1`, the residual activity was 97%.

The next assay deals with Protein kinase C beta type (Homo sapiens) (UniProt P05771). The settings on record: at 1 µM.
Sequence of Protein kinase C beta type (Homo sapiens) (P05771 2-671 limits assumed): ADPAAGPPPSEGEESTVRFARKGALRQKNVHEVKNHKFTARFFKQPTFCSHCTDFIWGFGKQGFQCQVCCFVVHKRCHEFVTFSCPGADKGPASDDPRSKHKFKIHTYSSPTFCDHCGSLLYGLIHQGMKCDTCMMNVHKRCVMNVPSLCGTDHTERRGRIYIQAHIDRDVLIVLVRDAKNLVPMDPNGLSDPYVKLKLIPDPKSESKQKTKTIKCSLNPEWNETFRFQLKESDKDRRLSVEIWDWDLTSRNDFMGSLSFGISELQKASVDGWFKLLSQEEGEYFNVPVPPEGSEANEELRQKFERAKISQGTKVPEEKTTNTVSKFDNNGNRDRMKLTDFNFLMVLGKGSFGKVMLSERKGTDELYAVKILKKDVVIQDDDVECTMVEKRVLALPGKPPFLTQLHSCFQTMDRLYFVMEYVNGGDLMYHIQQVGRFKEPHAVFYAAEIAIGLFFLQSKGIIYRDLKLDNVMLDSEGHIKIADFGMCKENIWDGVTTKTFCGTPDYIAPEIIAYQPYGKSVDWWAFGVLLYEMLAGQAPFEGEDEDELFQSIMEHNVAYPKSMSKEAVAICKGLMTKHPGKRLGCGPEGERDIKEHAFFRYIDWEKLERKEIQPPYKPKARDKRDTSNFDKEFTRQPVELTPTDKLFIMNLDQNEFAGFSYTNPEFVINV
For the compound `NC(=O)Nc1sc(-c2ccc(F)cc2)cc1C(N)=O`, the residual activity was 103%.

On to `Cn1sc(=O)n(Cc2ccccc2)c1=O`, for which the residual activity was determined as 94%.

For the compound `Nc1ncnc2[nH]nc(Nc3ccc(F)cc3)c12`, the residual activity turned out to be 122%.

On to `Cn1c2ccccc2c2c3c(c4c5ccccc5n(CCC#N)c4c21)CNC3=O`, for which the residual activity came to 6%.

`COc1cc2c(cc1OC)-c1n[nH]c(Nc3cccc(F)c3)c1C2`: the residual activity was 104%.

`O=C(CCCc1ccc(-c2ccccc2F)cc1)Nc1ccc(O)cc1`: the residual activity is 112%.

With `CCCCc1c(-c2ccc(OC)cc2)[nH]c2nccnc12`, the residual activity is 101%.

For the compound `CCN(CC)CCNC(=O)c1c(C)[nH]c(/C=C2\C(=O)Nc3ccc(Cl)cc32)c1C`, the residual activity came out at 125%.

`CC(C)(C)n1nc(Cc2cccc3ccccc23)c2c(N)ncnc21`: the residual activity was 119%.

On to `Nc1ncnc2c1c(-c1ccc(Oc3ccccc3)cc1)cn2C1CCCC1`, for which the residual activity was determined as 103%.

With `NCCNc1ncc(C(N)=O)c(Nc2cccc(C(F)(F)F)c2)n1`, the residual activity is 106%.

Regarding `COc1cc2ncnc(Nc3cccc(Cl)c3)c2cc1OC`, the residual activity was found to be 110%.

As to `c1ccc(-c2cnc(Nc3ccc(OCCN4CCCC4)cc3)s2)cc1`, the residual activity stood at 121%.

With `O=C(c1ccccc1)c1ccc(N2CCOCC2)cc1O`, the residual activity amounted to 120%.

Consider `COc1ccc2c(c1)c(C1=C(c3c[nH]c4ccccc34)C(=O)NC1=O)cn2CCCN(C)C`, for which the residual activity was found to be 4%.

With `O=C1NC(=O)C(c2c[nH]c3ccccc23)=C1c1c[nH]c2ccccc12`, the residual activity amounted to 66%.

Take `O=C(O)/C=C/c1cc(Br)c(Br)c(Br)c1Br`: the residual activity is 124%.

The target is the same in a further assay. The settings on record: at 10 µM.
For `NC(=O)Nc1sc(-c2ccc(F)cc2)cc1C(N)=O`, the residual activity was 77%.

With `Cn1sc(=O)n(Cc2ccccc2)c1=O`, the residual activity is 54%.

For `Nc1ncnc2[nH]nc(Nc3ccc(F)cc3)c12`, the residual activity is 110%.

On to `Cn1c2ccccc2c2c3c(c4c5ccccc5n(CCC#N)c4c21)CNC3=O`, for which the residual activity worked out at 6%.

Regarding `COc1cc2c(cc1OC)-c1n[nH]c(Nc3cccc(F)c3)c1C2`, the residual activity came to 108%.

For the compound `O=C(CCCc1ccc(-c2ccccc2F)cc1)Nc1ccc(O)cc1`, the residual activity was 108%.

Regarding `CCCCc1c(-c2ccc(OC)cc2)[nH]c2nccnc12`, the residual activity stood at 90%.

Consider `CCN(CC)CCNC(=O)c1c(C)[nH]c(/C=C2\C(=O)Nc3ccc(Cl)cc32)c1C`, for which the residual activity was determined as 117%.

Regarding `CC(C)(C)n1nc(Cc2cccc3ccccc23)c2c(N)ncnc21`, the residual activity is 97%.

Turning to `CCCC(=O)Oc1ccc2[nH]c(C(=O)c3cc4ccccc4[nH]3)cc2c1`, the residual activity turned out to be 93%.

Consider `Nc1ncnc2c1c(-c1ccc(Oc3ccccc3)cc1)cn2C1CCCC1`, for which the residual activity is 103%.

Take `NCCNc1ncc(C(N)=O)c(Nc2cccc(C(F)(F)F)c2)n1`: the residual activity stood at 60%.

On to `COc1cc2ncnc(Nc3cccc(Cl)c3)c2cc1OC`, for which the residual activity is 106%.

Turning to `c1ccc(-c2cnc(Nc3ccc(OCCN4CCCC4)cc3)s2)cc1`, the residual activity stood at 116%.

As for `O=C(c1ccccc1)c1ccc(N2CCOCC2)cc1O`, the residual activity was 113%.

In the case of `COc1ccc2c(c1)c(C1=C(c3c[nH]c4ccccc34)C(=O)NC1=O)cn2CCCN(C)C`, the residual activity was -1%.

Turning to `O=C1NC(=O)C(c2c[nH]c3ccccc23)=C1c1c[nH]c2ccccc12`, the residual activity worked out at 23%.
